Experimental data reported in publication PMC5540273 (PLoS ONE, 2017).

Assays:
Settings in all cases: concentration: 1 μM,replicates: in singlicate; n = 1
NIM1 = test system: T1, NIM1
T1 construct: gene MGC42105

NLK = test system: NLK
OSR1 = test system: T2, OSR1
T2 construct: gene OXSR1

PAK1 = test system: PAK1
PAK2 = test system: PAK2
PAK3 = test system: PAK3
PAK4 = test system: PAK4
PAK6 = test system: PAK6
PAK7 = test system: PAK7
PCTK1 = test system: T3, PCTK1
T3 construct: gene CDK16
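Note: KINOMEscan kinase panel screen.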

| SMILES | %Inh (NIM1) [%] | %Inh (NLK) [%] | %Inh (OSR1) [%] | %Inh (PAK1) [%] | %Inh (PAK2) [%] | %Inh (PAK3) [%] | %Inh (PAK4) [%] | %Inh (PAK6) [%] | %Inh (PAK7) [%] | %Inh (PCTK1) [%] |
| --- | --- | --- | --- | --- | --- | --- | --- | --- | --- | --- |
| Cl.c1ccc(Oc2ccc(Nc3ccnc4cc(-c5ccc(CN6CCNCC6)o5)ccc34)cc2)nc1 [GW567142] | 0 | 15 | 0 | 7 | 0 | 0 | 0 | 0 | 0 | 1 |
| FC(F)(F)c1cc(Br)cc(Nc2nccc(-c3cnn4ncccc34)n2)c1 [GW810578] | 0 | 0 | 2 | 11 | 45 | 27 | 22 | 20 | 6 | 3 |
| CS(=O)(=O)c1cccc(CNc2nc(Nc3ccc4c(c3)[C@@H]3C[C@@H]4CNC3=O)ncc2C(F)(F)F)c1 | 0 | 0 | 48 | 5 | 12 | 0 | 0 | 18 | 20 | 0 |
| Nc1nccc(-c2ccc3c(N)n[nH]c3c2)n1 [GSK1034945] | 17 | 33 | 6 | 18 | 11 | 7 | 0 | 0 | 2 | 0 |
| CC(=O)c1c(-c2ccncc2)[nH]c(-c2ccncc2)c1C [GW493036] | 8 | 18 | 3 | 15 | 19 | 20 | 0 | 2 | 0 | 4 |
| CCCC(=O)Nc1n[nH]c2ncccc12 [SB-601436] | 0 | 0 | 0 | 0 | 17 | 0 | 0 | 0 | 0 | 0 |
| Cn1ccc2ncnc(Oc3ccc(NC(=O)Nc4cccc(C(F)(F)F)c4)c(F)c3)c21 | 0 | 18 | 0 | 14 | 12 | 0 | 6 | 0 | 0 | 0 |
| Cc1ccn2nc(-c3ccc(F)cc3)c(-c3ccncc3)c2c1.Cl [GW457859] | 20 | 79 | 0 | 0 | 0 | 0 | 0 | 0 | 21 | 0 |
| COc1ccc(Nc2nccc(N3CCC(NC(=O)c4cccc(C#N)c4)C3)n2)cc1 (stereo not shown) [GSK1379730] | 0 | 0 | 0 | 0 | 0 | 24 | 0 | 0 | 0 | 3 |
| Cc1ccc(C(=O)Nc2ccc(Oc3ccc4nc(NC(=O)C5CC5)cn4c3)c(F)c2)c(=O)n1-c1ccccc1 | 0 | 7 | 0 | 0 | 2 | 12 | 0 | 8 | 0 | 0 |
| COc1cc2ncn(-c3cc(OCC4CCCCC4)c(C(N)=O)s3)c2cc1OC [GSK204559] | 3 | 0 | 15 | 9 | 17 | 18 | 0 | 0 | 1 | 3 |
| COc1cc2c(Nc3ccc(NC(=O)c4ccccc4)cc3)ncnc2cc1OCCCN1CCOCC1 [GSK301329] | 16 | 7 | 20 | 0 | 3 | 30 | 0 | 5 | 0 | 3 |
| Cc1ccc(CC(=O)N2CCc3cc(-c4cn(C)c5ncnc(N)c45)ccc32)cc1 [GSK2634758] | 13 | 1 | 0 | 0 | 0 | 49 | 0 | 100 | 0 | 0 |
| Cc1nnc(-c2ccc3occ(-c4ccc(S(C)=O)cc4)c3n2)o1 (stereo not shown) | 0 | 55 | 0 | 4 | 0 | 0 | 0 | 3 | 0 | 0 |
| CC(C)S(=O)(=O)N1CCN(Cc2ccc3c(c2)nc(NC(=O)c2ccsc2)n3C[C@H](O)c2ccccc2)CC1 [GW635815] | 20 | 0 | 10 | 22 | 27 | 15 | 44 | 9 | 35 | 0 |
| O=C(Nc1n[nH]c2cc(-c3ccco3)ccc12)C1CC1 [SB-737447] | 0 | 4 | 12 | 0 | 48 | 0 | 1 | 0 | 8 | 36 |
